Experimental data from PubChem BioAssay (Tox21).
Records with an inconclusive call do not appear. Active and inactive are the calls of the source. Unless noted, calls come from the whole dose curve.

Tests used:
[1] = target: Peroxisome proliferator-activated receptor delta (Homo sapiens) (UniProt Q03181); assay: qHTS assay to identify small molecule antagonists of the peroxisome proliferator-activated receptor delta (PPARd) signaling pathway (AID 743215; active = well fitted inhibition curve with a large enough effect in the signal ratio in the repeat runs, not every such curve was filed as active; the % refers to the signal ratio;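 note: cells stimulated with agonist L165041 at 300 nM final during compound exposure; series mostly up to about 62 µM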)
Procedure, shortened: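 Cells: HEK293H with a UAS-driven beta-lactamase reporter responsive to PPARd. Compounds were co-added with L165041 (300 nM, final) and incubated 17 h at 37 C before a 2 h room-temperature FRET substrate step and fluorescence reading.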

[2] = qHTS assay to identify small molecule agonists of the farnesoid-X-receptor (FXR) signaling pathway - cell viability counter screen (AID 743218; active = well fitted curve in the direction sought with a large enough effect in the repeat runs; an effect the other way counts as inactive or inconclusive; note: nearly all actives have a fitted effect of over 45% in size)
Procedure, shortened: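 Cells were seeded, left 5 h at 37 C and 5% CO2, then dosed with compound in DMSO for 16 h. After the beta-lactamase FRET read, CellTiter-Glo was added and luminescence measured 30 min later.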

[3] = qHTS assay to identify small molecule antagonists of the farnesoid-X-receptor (FXR) signaling pathway - cell viability counter screen (AID 743221; active = well fitted cell-killing curve with a large enough effect in the repeat runs, not every such curve was filed as active; note: nearly all actives have a fitted effect of over 50% in size)
Procedure, shortened: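 Here viability was scored by luminescence after CellTiter-Glo addition to wells already read for beta-lactamase. Prior treatment: compound plus CDCA (50 uM final), 16 h, 37 C, HEK 293T FXR-bla cells.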

[4] = target: Vitamin D3 receptor (Homo sapiens) (UniProt P11473); assay: qHTS assay to identify small molecule agonists of the vitamin D receptor (VDR) signaling pathway (AID 743222)
Procedure, shortened: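 Cells carrying a VDR-driven beta-lactamase reporter are seeded at 2,000 per well and rested 4 h. Compounds in DMSO are added for 16 h at 37C, and FRET substrate fluorescence is measured after 2 h at room temperature.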

[5] = qHTS assay to identify small molecule antagonists of the vitamin D receptor (VDR) signaling pathway - cell viability counter screen (AID 743225; active = well fitted curve in the direction sought with a large enough effect in the repeat runs; an effect the other way counts as inactive or inconclusive; note: nearly all actives have a fitted effect of over 50% in size)
Procedure, shortened: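 Compounds were pinned onto VDR-bla HEK 293T cells together with 1-alpha,25-dihydroxyvitamin D3 at 3 nM final. After 16 h at 37C and 5% CO2 plus the reporter readout, cell viability was measured by CellTiter-Glo luminescence (30 min, room temperature).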

[6] = qHTS assay to identify small molecule agonists of the NFkB signaling pathway (AID 1159509; active = well fitted curve in the direction sought with a large enough effect in the signal ratio in the repeat runs, not every such curve was filed as active; the % refers to the signal ratio; note: series mostly up to about 61 µM)
Procedure, shortened: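 Pathway activation was measured in ME-180 cells stably expressing beta-lactamase under NF-kB response element control. Substrate cleavage was read as the 460/530 nm emission shift after 5 hr compound incubation.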

[7] = qHTS assay to identify small molecule agonists of the NFkB signaling pathway - cell viability counter screen (AID 1159515); note: series mostly up to about 61 µM; nearly all actives have a fitted effect of over 55% in size
Procedure, shortened: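 Cells are seeded (2,000 NFkB-bla ME-180 per well), rested overnight, and dosed with DMSO-dissolved compounds for 5 hr at 37 C. Viability is then read by CellTiter-Glo luminescence after 30 min at room temperature.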

[8] = qHTS assay to identify small molecule agonists of the endoplasmic reticulum stress response signaling pathway (AID 1159516; active = well fitted activation curve with a large enough effect in the signal ratio in the repeat runs, not every such curve was filed as active; the % refers to the signal ratio)
Procedure, shortened: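 Cells are seeded at 1,500 per well and incubated overnight. Compounds in DMSO are added for 5 hr at 37 C, then beta-lactamase FRET substrate for 2 hr at room temperature, and fluorescence at 460 and 530 nm is measured.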

[9] = qHTS assay to identify small molecule agonists of the endoplasmic reticulum stress response signaling pathway - cell viability counter screen (AID 1159517);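 note: HeLa cells carrying an ER stress response element beta-lactamase reporter; series mostly up to about 61 µM; nearly all actives have a fitted effect of over 50% in size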
Procedure, shortened: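 Cpd-treated ESRE-bla HeLa (5 hr, 37 C) → LiveBLAzer 2 hr RT → CellTiter-Glo 30 min RT → luminescence.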

[10] = target: Nuclear receptor ROR-gamma (Homo sapiens) (UniProt P51449); assay: qHTS assay to identify small molecule antagonists of the retinoid-related orphan receptor gamma (ROR-gamma) signaling pathway (AID 1159521; active = well fitted curve in the direction sought with a large enough effect in the repeat runs; an effect the other way counts as inactive or inconclusive; note: nearly all actives have a fitted effect of over 50% in size; note: potency is the fitted concentration of half-maximal effect)
Procedure, shortened: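 Test compounds were applied to Tet-on RORγ CHO cells 2 h ahead of doxycycline hyclate (1 uM final). Luciferase reporter activity was quantified by luminescence after 16 h at 37 C and 5% CO2.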

[11] = qHTS assay to identify small molecule agonists of the AP-1 signaling pathway (AID 1159526)
[12] = qHTS assay to identify small molecule agonists of the peroxisome proliferator-activated receptor delta (PPARd) signaling pathway - cell viability counter screen (AID 743211; active = well fitted curve in the direction sought with a large enough effect in the repeat runs; an effect the other way counts as inactive or inconclusive; note: nearly all actives have a fitted effect of over 55% in size; note: potency is the fitted concentration of half-maximal effect)
Procedure, shortened: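 In the same wells used for beta-lactamase reporter measurement, cytotoxicity is scored by CellTiter-Glo. HEK293H PPARd-bla cells receive compound for 17 h at 37C following a 5 h settling period.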

[13] = qHTS assay to identify small molecule antagonists of the peroxisome proliferator-activated receptor delta (PPARd) signaling pathway - cell viability counter screen (AID 743213; active = well fitted curve in the direction sought with a large enough effect in the repeat runs; an effect the other way counts as inactive or inconclusive; note: nearly all actives have a fitted effect of over 50% in size)
Procedure, shortened: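 PPARd-bla HEK293H cells were treated with compounds plus agonist L165041 (300 nM final) for 17 h at 37 C. Viability was then read in the same wells by CellTiter-Glo luminescence after 30 min at room temperature.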

[14] = target: Bile acid receptor (Homo sapiens) (UniProt Q96RI1); assay: qHTS assay to identify small molecule agonists of the farnesoid-X-receptor (FXR) signaling pathway (AID 743220; active = well fitted activation curve with a large enough effect in the signal ratio in the repeat runs, not every such curve was filed as active; the % refers to the signal ratio)
Procedure, shortened: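 FXR-UAS-bla HEK 293T cells carrying a UAS-driven beta-lactamase reporter were plated for 5 h at 37C/5% CO2, then exposed to DMSO-dissolved Tox21 10K compounds for 16 h at 37C. A LiveBLAzer B/G FRET substrate was loaded for 2 h at room temperature before fluorescence reading.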

[15] = qHTS assay to identify small molecule agonists of the vitamin D receptor (VDR) signaling pathway - cell viability counter screen (AID 743224; active = well fitted curve in the direction sought with a large enough effect in the repeat runs; an effect the other way counts as inactive or inconclusive)
Procedure, shortened: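 Cells: VDR-bla, 2,000/well, settled 4 h. Treatment: compounds in DMSO, 16 h, 37C/5% CO2. Readout: CellTiter-Glo luminescence after 30 min RT.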

[16] = qHTS assay to identify small molecule agonists of the AP-1 signaling pathway - cell viability counter screen (AID 1159525); note: nearly all actives have a fitted effect of over 55% in size
Procedure, shortened: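 Each titration point was normalised to DMSO and tetra n-octyl ammonium bromide controls. The read was Cell Titer Glo luminescence after 30 min at RT, following 5 h compound exposure of ME-180 AP-1-bla cells at 37 °C.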

[17] = target: Peroxisome proliferator-activated receptor delta (Homo sapiens) (UniProt Q03181); assay: qHTS assay to identify small molecule agonists of the peroxisome proliferator-activated receptor delta (PPARd) signaling pathway (AID 743212)
Procedure, shortened: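 Cells expressing a UAS-driven beta-lactamase reporter (PPARd-bla HEK293H) were given test compounds after a 5 h settle and kept at 37 C. Reporter activity was then measured as FRET fluorescence using LiveBLAzer B/G substrate.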

[18] = target: Vitamin D3 receptor (Homo sapiens) (UniProt P11473); assay: qHTS assay to identify small molecule antagonists of the vitamin D receptor (VDR) signaling pathway (AID 743223; active = well fitted inhibition curve with a large enough effect in the signal ratio in the repeat runs, not every such curve was filed as active; the % refers to the signal ratio)
Procedure, shortened: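 Inhibition of agonist-driven VDR signalling is scored in VDR-bla cells: 3 nM final 1alpha,25-dihydroxyvitamin D3 plus compound, 16 h at 37C, then beta-lactamase detection by FRET substrate fluorescence after 2 h.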

[19] = target: Bile acid receptor (Homo sapiens) (UniProt Q96RI1); assay: qHTS assay to identify small molecule antagonists of the farnesoid-X-receptor (FXR) signaling pathway (AID 743217; active = well fitted inhibition curve with a large enough effect in the signal ratio in the repeat runs, not every such curve was filed as active; the % refers to the signal ratio)
Procedure, shortened: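 Cells carrying a UAS-driven beta-lactamase reporter (GeneBLAzer FXR-UAS-bla HEK 293T) were plated and rested 5 h at 37 °C. Compounds in DMSO were added alongside chenodeoxycholic acid agonist at 50 uM final and left 16 h at 37 °C before FRET substrate readout.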

Measured: Potency

Chain of Peroxisome proliferator-activated receptor delta (Homo sapiens) (Q03181 whole entry, looked up): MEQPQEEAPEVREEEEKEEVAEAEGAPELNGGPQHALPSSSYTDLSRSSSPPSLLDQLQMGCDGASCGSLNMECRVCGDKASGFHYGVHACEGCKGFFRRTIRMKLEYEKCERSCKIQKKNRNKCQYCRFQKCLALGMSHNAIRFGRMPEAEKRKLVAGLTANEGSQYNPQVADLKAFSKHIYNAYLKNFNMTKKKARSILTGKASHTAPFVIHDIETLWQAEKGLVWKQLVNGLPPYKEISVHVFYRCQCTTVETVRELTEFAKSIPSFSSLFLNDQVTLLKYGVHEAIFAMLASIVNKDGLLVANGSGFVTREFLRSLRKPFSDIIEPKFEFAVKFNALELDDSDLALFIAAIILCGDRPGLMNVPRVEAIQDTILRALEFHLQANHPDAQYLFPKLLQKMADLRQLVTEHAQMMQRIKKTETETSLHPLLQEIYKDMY
Chain of Vitamin D3 receptor (Homo sapiens) (P11473 whole entry, looked up): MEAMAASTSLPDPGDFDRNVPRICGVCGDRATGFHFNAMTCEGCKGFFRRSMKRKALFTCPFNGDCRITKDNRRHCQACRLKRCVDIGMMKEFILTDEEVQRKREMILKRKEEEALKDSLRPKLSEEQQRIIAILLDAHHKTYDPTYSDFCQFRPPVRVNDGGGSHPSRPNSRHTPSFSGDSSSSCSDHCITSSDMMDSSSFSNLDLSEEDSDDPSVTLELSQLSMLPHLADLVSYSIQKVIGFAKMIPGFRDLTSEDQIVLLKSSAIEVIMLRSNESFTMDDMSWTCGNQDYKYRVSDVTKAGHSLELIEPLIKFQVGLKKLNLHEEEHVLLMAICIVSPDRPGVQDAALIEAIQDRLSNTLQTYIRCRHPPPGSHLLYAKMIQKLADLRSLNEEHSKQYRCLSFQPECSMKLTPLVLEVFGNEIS
Chain of Bile acid receptor (Homo sapiens) (Q96RI1 whole entry, looked up): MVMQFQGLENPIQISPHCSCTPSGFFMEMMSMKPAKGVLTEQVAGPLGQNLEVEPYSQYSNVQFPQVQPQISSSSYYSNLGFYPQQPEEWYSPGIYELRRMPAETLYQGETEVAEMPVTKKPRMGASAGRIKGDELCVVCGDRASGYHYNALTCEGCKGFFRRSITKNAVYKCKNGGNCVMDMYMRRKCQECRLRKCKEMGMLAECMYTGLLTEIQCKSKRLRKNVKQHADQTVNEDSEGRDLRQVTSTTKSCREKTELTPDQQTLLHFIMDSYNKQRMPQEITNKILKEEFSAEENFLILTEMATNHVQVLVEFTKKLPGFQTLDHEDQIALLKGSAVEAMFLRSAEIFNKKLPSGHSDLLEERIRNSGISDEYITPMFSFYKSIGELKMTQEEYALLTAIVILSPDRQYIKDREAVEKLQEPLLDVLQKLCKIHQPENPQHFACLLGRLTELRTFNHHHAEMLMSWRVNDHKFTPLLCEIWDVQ

CCCCCCCCCCCC[N+](C)(C)CCCS(=O)(=O)[O-]
inactive: [1] | [2] | [3] | [4] | [5] | [6] | [7] | [8] | [9] | [10] | [11]

CC(=O)[C@H]1CC[C@H]2[C@@H]3C=CC4=CC(=O)CC[C@@]4(C)[C@@H]3CC[C@]12C
inactive: [12] | [13] | [14] | [3] | [15] | [5] | [6] | [7] | [8] | [9] | [16] | [11]

O=Cc1c(Cl)cccc1Cl
inactive: [12] | [17] | [13] | [1] | [2] | [3] | [4] | [18] | [15] | [5] | [6] | [7] | [8] | [9] | [16] | [11]

CC(C)(O)c1ccccc1CC[C@@H](SCC1(CC(=O)O)CC1)c1cccc(/C=C/c2ccc3ccc(Cl)cc3n2)c1
inactive: [12] | [17] | [13] | [1] | [19] | [2] | [14] | [3] | [4] | [15] | [5] | [6] | [7] | [8] | [9] | [16] | [11]

C/C(=N/NC(=O)c1ccncc1)C(=O)O
inactive: [12] | [17] | [13] | [1] | [2] | [3] | [4] | [18] | [15] | [6] | [7] | [8] | [9] | [16] | [11]

COc1cc2ncnc(Nc3ccc(F)c(Cl)c3)c2cc1OCCCN1CCOCC1
active: [12] 29.8 µM | [10] 11.9 µM
inactive: [14] | [4] | [18] | [15] | [5] | [6] | [7] | [8] | [9] | [11]

CC(CCc1ccc2c(c1)OCO2)NN (stereo not drawn)
inactive: [12] | [17] | [13] | [1] | [2] | [3] | [15] | [5] | [6] | [7] | [8] | [9] | [16] | [11]

CC(=O)OCC(=O)[C@H]1CC[C@H]2[C@@H]3CCC4=CC(=O)CC[C@]4(C)[C@H]3CC[C@]12C
inactive: [12] | [17] | [19] | [2] | [14] | [3] | [4] | [18] | [15] | [5] | [6] | [7] | [8] | [9] | [16] | [11]
